Assay results: PubChem BioAssay (NCI)
This is part of a sample that, as a whole, favours compounds with a hit. Of some 79,000 tested, about 15% had one in any assay. Unmarked numbers belong to inactive results. Activity calls are given as the source filed them. Rule as the data show it: active = growth inhibition above about 70%; inactive = the rest.

What was measured:
[1] = NCI Yeast Anticancer Drug Screen. Data for the rad50 strain (AID 155);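 also: 0% = growth of vehicle-only cultures of the same strain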; settings: S. cerevisiae rad50 strain growth inhibition, hits give high values
Procedure, shortened: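 Readout: growth inhibition relative to vehicle-treated cultures. Compound exposure was carried out in a genetically defined yeast strain deficient in DNA damage repair.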

[2] = NCI Yeast Anticancer Drug Screen. Data for the mec2-1 strain (AID 157); settings: S. cerevisiae mec2-1 strain, hits give high values
Procedure, shortened: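 Mutant yeast (mec2-1) grown with compound; growth inhibition relative to vehicle control reported.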

[3] = NCI Yeast Anticancer Drug Screen. Data for the sgs1 mgt1 strain (AID 161);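 also: 0% = growth of cultures given vehicle only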; settings: S. cerevisiae sgs1 mgt1 strain, hits give high values
Procedure, shortened: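 Yeast cells carrying a defined DNA-repair defect were exposed to test compounds. Growth inhibition was measured relative to vehicle-treated controls.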

[4] = NCI Yeast Anticancer Drug Screen. Data for the cln2 rad14 strain (AID 165);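 also: 0% = growth equal to vehicle treated cultures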; settings: S. cerevisiae cln2 rad14 strain, hits give high values
Procedure, shortened: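 Readout is yeast growth inhibition versus vehicle-treated controls, using a strain with cln2 and rad14 alterations exposed to compound.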

[5] = NCI Yeast Anticancer Drug Screen. Data for the bub3 strain (AID 167); settings: S. cerevisiae bub3 mutant strain, hits give high values
Procedure, shortened: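 Readout: yeast growth inhibition, expressed relative to vehicle-only wells. The test organism is a mutant strain from a panel with lesions in DNA repair or checkpoint genes.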

[6] = NCI Yeast Anticancer Drug Screen. Data for the mlh1 rad18 strain (AID 175); settings: S. cerevisiae mlh1 rad18 strain growth inhibition, hits give high values
Procedure, shortened: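 Genetically defined yeast (DNA repair-deficient) exposed to compounds; growth inhibition determined relative to vehicle.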

[7] = at 5.0 µM (retest, dose inferred, filed as 0.5)
[8] = at 50.0 µM (retest, dose inferred, filed as 5.0)

| Compound | growth inhibition [1, 7] [%] | growth inhibition [1, 8] | growth inhibition ([1]; at 50.0 µM) | growth inhibition [2, 7] | growth inhibition [2, 8] | growth inhibition ([2]; at 50.0 µM) | growth inhibition [3, 7] | growth inhibition [3, 8] | growth inhibition ([3]; at 50.0 µM) | growth inhibition [4, 7] | growth inhibition [4, 8] | growth inhibition ([4]; at 50.0 µM) | growth inhibition [5, 7] | growth inhibition [5, 8] | growth inhibition ([5]; at 50.0 µM) | growth inhibition [6, 7] | growth inhibition [6, 8] | growth inhibition ([6]; at 50.0 µM) |
| --- | --- | --- | --- | --- | --- | --- | --- | --- | --- | --- | --- | --- | --- | --- | --- | --- | --- | --- |
| O=[N+]([O-])c1ccc2c(c1)OCO2 | 0 | 22% | 68.2% | 1% | 4% | 8% | -2% | 3% | 69.7% | 1% | 0% | 6.95% | 0% | 3% | 37% | -4% | 5% | 67.7% |
| C/C=C1\SC(=S)NC1=O | 25 | 99% (active) | 98.8% (active) | 11% | 99% (active) | 98.8% (active) | 22% | 98% (active) | 99.2% (active) | 6% | 98% (active) | 95.9% (active) | 9% | 98% (active) | 98% (active) | 36% | 99% (active) | 99.3% (active) |
| O=C(NNC(=O)c1cccc(C(=O)NNC(=O)c2ccc(Cl)c(Cl)c2)n1)c1ccc(Cl)c(Cl)c1 | 35 | 64% | 44.5% | 37% | 66% | 45.8% | 47% | 62% | 52.7% | 54% | 76% (active) | 81.4% (active) | 61% | 80% (active) | 70.2% (active) | 49% | 71% (active) | 51.4% |
| O=[N+]([O-])c1ccc(NSc2ccccc2)cc1 | -14 | 98% (active) | 89.2% (active) | 2% | 99% (active) | 92.5% (active) | 5% | 97% (active) | 90.2% (active) | 21% | 99% (active) | 90.6% (active) | 10% | 98% (active) | 91.3% (active) | 6% | 99% (active) | 88.2% (active) |
| COC(=O)c1cc(OC)c(OC)c(OC)c1 | 4 | 72% (active) | 4.25% | 1% | 18% | -0.5% | 2% | 29% | -13.1% | 2% | 60% | -23.3% | 2% | 70% (active) | 36.9% | -1% | 48% | 0.25% |
| Cc1c(NC(=O)C(=O)N=NC(=O)c2ccncc2)c(O)c2ccccc2c1O | -15 | 91% (active) | 91% (active) | -31% | 90% (active) | 93.5% (active) | -5% | 69% | 91.9% (active) | -24% | 82% (active) | 90.4% (active) | 1% | 96% (active) | 91% (active) | -6% | 93% (active) | 91.3% (active) |
| COC(O)C(=O)c1c2c(cc3c1CC1(Cc4cc5c(cc4C1)CCC5)C3)CCC2 (configuration not stated) | 69 | 98% (active) | 69% | 99% (active) | 99% (active) | 80.5% (active) | 94% (active) | 98% (active) | 83.2% (active) | 99% (active) | 98% (active) | 87.6% (active) | 99% (active) | 98% (active) | 88.5% (active) | 99% (active) | 98% (active) | 90.5% (active) |
| CC1=C(C(=O)Nc2cccc(Cl)c2)C(c2ccccc2O)C(C(=O)Nc2cccc(Cl)c2)=C(C)N1 | 25 | 25% | 55.6% | 14% | 14% | 65% | 9% | 9% | 56.5% | 10% | 10% | 59.2% | 12% | 12% | 57.9% | 25% | 25% | 32.3% |
| CCOC(=O)C(C)(c1c(C)[nH]c2ccccc12)c1c(C)[nH]c2ccccc12 | 1 | 96% (active) | 94.8% (active) | -1% | 94% (active) | 95.6% (active) | 3% | 87% (active) | 95.8% (active) | 4% | 95% (active) | 93% (active) | 6% | 96% (active) | 95.5% (active) | 5% | 92% (active) | 95.3% (active) |
| CC(C)(C)c1ccc(CN2CCN(C(c3ccccc3)c3ccc(Cl)cc3)CC2)cc1 (configuration not stated) | 20 | 52% | 15.7% | 5% | 17% | 1.45% | 27% | 81% (active) | -10.8% | -4% | 21% | -8% | 42% | 73% (active) | -4.4% | 35% | 61% | 52.5% |
| CCc1c(Nc2ccccc2C)[nH]c(N)nc1=S | -2 | -32% | -6.6% | -2% | -7% | 5.35% | -1% | -7% | 12.4% | -7% | -15% | -7% | -4% | 8% | 77.2% (active) | -1% | -7% | -12.4% |
| CC1=C(C(=O)Nc2ccccc2)C(c2ccccc2F)C(C(=O)Nc2ccccc2)=C(C)N1 | -3 | 27% | 48.4% | -4% | 11% | 44% | -4% | 17% | 31.3% | 0% | 37% | -19.1% | -2% | 28% | 11.6% | -5% | 47% | 50.5% |
| O=c1[nH]c(=S)[nH]c(-c2ccccc2)c1Cc1c(O)ccc2ccccc12 | -15 | 74% (active) | 88.7% (active) | 32% | 40% | 89.6% (active) | -10% | 65% | 84.3% (active) | -17% | 41% | 75.2% (active) | -15% | 57% | 80.8% (active) | -4% | 60% | 79.7% (active) |
| C=CC[C@]1(C(C)C(OC(C)=O)c2ccc3c(c2)OCO3)C[C@@H](OC)C=CC1=O (some centres not stated) | 10 | 98% (active) | 10.5% | 10% | 98% (active) | -0.85% | 10% | 98% (active) | -0.2% | -3% | 98% (active) | -12.7% | 4% | 98% (active) | 1.4% | 9% | 98% (active) | 40% |
| CCOC(=O)/C(=C\c1ccc(-c2ccccc2)cc1)C(C)=O | 0 | 93% (active) | 67.1% | -27% | 95% (active) | 73.5% (active) | 21% | 92% (active) | 81.2% (active) | 1% | 85% (active) | 45.5% | 16% | 96% (active) | 66.9% | -27% | 94% (active) | 76.6% (active) |
| OCCCNc1nc2ccc(Cl)cc2c2ccccc12 | 7 | 5% | 23.6% | 2% | 2% | 12.4% | 6% | 3% | 25.7% | 5% | 1% | 2.7% | -3% | -4% | 23.8% | -1% | 5% | 70.5% (active) |
| CCCc1cc(=O)oc2c3c(c4c(c12)OC(C)(C)CC4)O[C@H](C)[C@@H](C)[C@H]3O | 8 | 94% (active) | 83.5% (active) | 17% | 97% (active) | 90.5% (active) | 14% | 96% (active) | 89.2% (active) | 18% | 95% (active) | 88.7% (active) | 23% | 96% (active) | 86.8% (active) | 10% | 95% (active) | 86.5% (active) |
| CCCCCCC(O)C(CO)CCCCC (configuration not stated) | 0 | 97% (active) | 98% (active) | -2% | 96% (active) | 98% (active) | 1% | 62% | 45.5% | 5% | 97% (active) | 98.8% (active) | 0% | 97% (active) | 98.2% (active) | -2% | 92% (active) | 98.5% (active) |
| CC(C)/C=N/N(CCOC(=O)Nc1ccccc1)C(=O)Nc1ccccc1 | 8 | -6% | -3.85% | -6% | -12% | 14.3% | -1% | -6% | -12.7% | -5% | -1% | 82.2% (active) | -7% | -9% | 16.1% | -3% | -5% | 6.9% |
